The results in this text go back to ChEMBL document CHEMBL4513139, “CO-ADD screening of University of Strathclyde (UK) compounds”.

One experiment concerns Klebsiella pneumoniae. As to conditions: Concentration 32 ug.mL-1; ASSAY_TEST Inhibition of Bacterial Growth; detection method Absorption (OD600); MEDIA CAMHB; plate type 384well; NBS; CORNING #3640; time 18 hr.
Another experiment has as its system Candida albicans. The note with it: 32 ug/mL.
The next experiment deals with Cryptococcus neoformans. The note with it: Concentration 32 ug.mL-1; ASSAY_TEST Inhibition of Fungal Growth; detection method Resazurin; Absorption (OD600-OD570); plate type 384well; NBS; CORNING #3640. A general note: The colour change of resazurin is a common sign of viable cells or microbes.

The structures appear in SMILES notation. Potency and affinity values are given separately.

With `CCOP(=O)(OCC)C(Cc1cn(Cc2cnc(C)nc2N)nn1)C(=O)O.O=C(O)C(F)(F)F` (stereo not drawn), the Inhibition with Klebsiella pneumoniae was -0.1%; in the experiment with Candida albicans, 2.73%; with Cryptococcus neoformans, -36.59%.

As a reminder, the Inhibition is the drop in the measured response relative to a control, in per cent.
